# Reference: PubChem BioAssay (NCATS)
# “And” between values parts separate entries of the source, which are not always exact repeats. Identical values can stand only once. Records with an inconclusive call do not appear. The source made the active and inactive calls. Calls come from the whole dose curve; as a rule, active = well fitted activation curve with a large enough effect; inconclusive = small, poorly fitted or top-dose-only effect; inactive = no such curve, though single readings can be large or run the other way.
# Target: Cellular tumor antigen p53 (Homo sapiens) (UniProt P04637)
# Assay: Primary qHTS for small molecule compounds that upregulate eGFP-tagged delta133p53alpha (in N-terminal) cells. (AID 2060322); note: nearly all actives have a fitted effect of over 75% in size;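 for activation: cells pre-induced with doxycycline then dosed without doxycycline; series mostly up to about 56 µM; 0% = DMSO vehicle and 100% = reference activator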
# Conditions: NCI-H358 eGFP-delta133p53alpha fluorescence, 24 h; activation: active compounds read high
# In short: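 NCI-H358 cells pre-induced 24 h with 10 ng/ml doxycycline for eGFP-delta133p53alpha, plated dox-free and exposed 24 h at 37C to titrated compounds. Fixed, Hoechst-stained; gated GFP peak intensity by laser scanning cytometry, normalized to DMSO (0%) and 57.5 uM 5-azacytidine (100%).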
# Potency is the fitted concentration of half-maximal effect.
# Cellular tumor antigen p53 (Homo sapiens), sequence (P04637 whole entry, looked up): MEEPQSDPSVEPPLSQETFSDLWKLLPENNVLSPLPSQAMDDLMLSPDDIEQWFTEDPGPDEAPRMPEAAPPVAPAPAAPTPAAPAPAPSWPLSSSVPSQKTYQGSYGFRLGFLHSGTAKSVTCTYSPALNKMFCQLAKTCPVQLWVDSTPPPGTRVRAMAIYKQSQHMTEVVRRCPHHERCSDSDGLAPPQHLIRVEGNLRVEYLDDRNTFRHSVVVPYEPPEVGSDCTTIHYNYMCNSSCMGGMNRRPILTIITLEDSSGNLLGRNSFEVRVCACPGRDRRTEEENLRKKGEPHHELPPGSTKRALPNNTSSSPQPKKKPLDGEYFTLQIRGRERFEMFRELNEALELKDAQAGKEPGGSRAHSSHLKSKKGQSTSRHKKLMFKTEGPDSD
SMILES,Potency,activation
Nc1ccc(Cl)cc1N,22.4 µM (active),–
CCCC(C)(COC(N)=O)COC(=O)NC(C)C (stereo not given),–,-6.69% (inactive) and 15.9% (inactive)
c1cc2c(cc1[C@H]1OC[C@H]3[C@H]1CO[C@H]3c1ccc3c(c1)OCO3)OCO2,–,13.9% (inactive)
C1CCC(NC2CCCCC2)CC1,–,7.53% (inactive)
COc1cc(OC)c(OC)cc1C=O,–,5.76% (inactive)
C1=C2CCCN[C@H]2[C@@H]2C[C@H]1[C@@H]1CCCCN1C2,–,1.08% (inactive)
CCC(COC(=O)c1cc(OC)c(OC)c(OC)c1)(c1ccccc1)N(C)C (stereo not given),–,-7.34% (inactive)
NC(=O)CS(=O)C(c1ccccc1)c1ccccc1 (stereo not given),–,-6.21% (inactive)
CCC(CC)(CNC(=O)CCCO)c1cccc(OC)c1,–,16.7% (inactive)
C[C@](O)(CS(=O)(=O)c1ccc(F)cc1)C(=O)Nc1ccc(C#N)c(C(F)(F)F)c1,–,-4.55% (inactive)
CN1C(=O)CN=C(c2ccccc2)c2cc(Cl)ccc21,–,-7.34% (inactive)
Cc1ccc2c(c1)C1CN(C)CCC1N2 (stereo not given),–,0.837% (inactive)
Nc1ccc([N+](=O)[O-])cc1,–,28.8% (inactive)
CCN(CCO)CCn1c(Cc2ccccc2)nc2c1c(=O)n(C)c(=O)n2C,–,16.7% (inactive)
CC(Cc1ccccc1)NCc1ccccc1Cl (stereo not given),–,16.4% (inactive)
COc1ccc(CC2NCCc3cc(OC)c(OC)cc32)cc1OC (stereo not given),–,-6.46% (inactive)
O=c1[nH]c2cc(Cl)ccc2n1C1CCNCC1,–,9.6% (inactive)
CCC(=O)O[C@H]1CC[C@H]2[C@@H]3CCC4=CC(=O)CC[C@]4(C)[C@H]3CC[C@]12C,–,-0.565% (inactive)
Cc1ccc(N=CN(C)C=Nc2ccc(C)cc2C)c(C)c1,–,13% (inactive)
CCCCCCCCCCCC[N+](C)(C)CCOc1ccccc1,21.9 µM (active),–
